Results taken from PubChem BioAssay (NCI).
Several values for one entry are separate records, joined by “and”; a condition that tells them apart may be missing. Identical values can stand only once. The panel holds about 79,000 compounds, 15% with a hit somewhere; the sample as a whole holds those more often. Some compounds were tested as several samples or in several runs, with calls that do not always agree. Activity calls are given as the source filed them. No stated cut-off is given here; in the data, active means growth inhibition above about 70%; inactive means the rest.

How the values were obtained:
[1] = NCI Yeast Anticancer Drug Screen. Data for the rad52 strain (AID 147);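 further: 0% = growth of vehicle-treated control cultures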; conditions: S. cerevisiae rad52 mutant growth inhibition, stronger effect = higher value
Summary of the method: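 Measured: yeast growth inhibition. System: strain with a defined DNA damage repair alteration. Reference: vehicle-treated control cultures.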

[2] = NCI Yeast Anticancer Drug Screen. Data for the wt1 strain (AID 149);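 further: 0% = growth of vehicle-treated wt1 cultures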; conditions: S. cerevisiae wt1 strain (SPY 50644) growth inhibition, stronger effect = higher value
Summary of the method: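 wt1 strain grown with compound or vehicle; inhibition taken from the growth difference.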

[3] = NCI Yeast Anticancer Drug Screen. Data for the rad50EPP+ strain (AID 151);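 further: 0% = growth of vehicle-treated control cultures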; conditions: S. cerevisiae rad50 mutant strain, stronger effect = higher value
Summary of the method: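 One strain with a rad50 alteration (rad50EPP+) was compound-treated, its growth then compared to that of vehicle controls.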

[4] = NCI Yeast Anticancer Drug Screen. Data for the mgt1 strain (AID 153); conditions: S. cerevisiae mgt1 mutant growth inhibition, stronger effect = higher value
Summary of the method: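 After exposure of the mgt1 yeast mutant to compound, growth was measured and reported as inhibition compared with vehicle controls.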

[5] = NCI Yeast Anticancer Drug Screen. Data for the rad50 strain (AID 155);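 further: 0% = growth of vehicle-only cultures of the same strain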; conditions: S. cerevisiae rad50 strain growth inhibition, stronger effect = higher value
Summary of the method: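 DNA repair mutant yeast, compound exposure, growth read-out; inhibition is taken relative to vehicle.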

[6] = NCI Yeast Anticancer Drug Screen. Data for the mec2-1 strain (AID 157); conditions: S. cerevisiae mec2-1 strain, stronger effect = higher value
Summary of the method: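 Test agents were screened against the mec2-1 yeast strain, with defined DNA repair or cell cycle alteration. Growth was scored as inhibition against vehicle-only controls.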

[7] = NCI Yeast Anticancer Drug Screen. Data for the sgs1 mgt1 strain (AID 161);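 further: 0% = growth of cultures given vehicle only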; conditions: S. cerevisiae sgs1 mgt1 strain, stronger effect = higher value
Summary of the method: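 Read-out: growth inhibition vs vehicle controls. Cells: mutant yeast strain deficient in DNA damage repair.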

[8] = NCI Yeast Anticancer Drug Screen. Data for the CLN2oe strain (AID 163);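 further: 0% = growth of vehicle-only control cultures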; conditions: S. cerevisiae CLN2oe strain, stronger effect = higher value
Summary of the method: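 Here, growth inhibition in a cell-cycle-altered yeast strain after compound exposure was quantified against vehicle control growth.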

[9] = NCI Yeast Anticancer Drug Screen. Data for the cln2 rad14 strain (AID 165);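 further: 0% = growth equal to vehicle treated cultures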; conditions: S. cerevisiae cln2 rad14 strain, stronger effect = higher value
Summary of the method: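 Growth of compound-exposed yeast (cln2 rad14 genotype) measured and expressed as inhibition relative to vehicle.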

[10] = NCI Yeast Anticancer Drug Screen. Data for the bub3 strain (AID 167); conditions: S. cerevisiae bub3 mutant strain, stronger effect = higher value
Summary of the method: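 In this screen, a yeast mutant lacking normal mitotic checkpoint function is challenged with compound. Relative growth versus vehicle gives the inhibition value.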

[11] = NCI Yeast Anticancer Drug Screen. Data for the mlh1 strain (AID 171);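 further: 0% = growth of vehicle-treated control cultures of the same strain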; conditions: S. cerevisiae mlh1 strain growth inhibition, stronger effect = higher value
Summary of the method: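 Here the genetically defined yeast mutant is grown with each compound, and the extent to which its growth falls below that of vehicle-exposed cells is reported.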

[12] = NCI Yeast Anticancer Drug Screen. Data for the sgs1 strain (AID 173);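 further: 0% = growth of vehicle-only control cultures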; conditions: S. cerevisiae sgs1 mutant, stronger effect = higher value
Summary of the method: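 Relative growth inhibition, referenced to vehicle, was determined in a yeast strain with a defined alteration affecting DNA damage repair or cell cycle control after compound exposure.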

[13] = NCI Yeast Anticancer Drug Screen. Data for the mlh1 rad18 strain (AID 175); conditions: S. cerevisiae mlh1 rad18 strain growth inhibition, stronger effect = higher value
Summary of the method: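 In this whole-cell yeast screen, a strain with altered DNA damage repair is challenged with compound, and its growth is measured against matched vehicle-treated controls.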

[14] = NCI Yeast Anticancer Drug Screen. Data for the rad18 strain (AID 177); conditions: S. cerevisiae rad18 mutant growth inhibition, stronger effect = higher value
Summary of the method: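 Screen uses a yeast strain with a defined lesion in DNA damage repair; compound effect is read as loss of growth compared to untreated vehicle cultures.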

[15] = NCI Yeast Anticancer Drug Screen. Data for the rad14 strain (AID 159);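 further: 0% = growth of vehicle-treated control cultures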; conditions: S. cerevisiae rad14 strain growth inhibition, stronger effect = higher value
Summary of the method: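 DNA repair-defective yeast, compound-exposed; % growth inhibition derived by comparison with vehicle-treated controls.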

[16] = NCI Yeast Anticancer Drug Screen. Data for the wt2 strain (AID 169);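 further: 0% = growth of vehicle-treated yeast cultures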; conditions: S. cerevisiae wt2 strain growth inhibition, stronger effect = higher value
Summary of the method: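 Genetically defined yeast strains from a DNA-repair/cell-cycle panel were used. Compound-exposed yeast growth was measured, and the inhibition was calculated relative to vehicle treatment.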

[17] = at 5.0 µM (retest, dose inferred, filed as 0.5)
[18] = at 50.0 µM (retest, dose inferred, filed as 5.0)

Measured: growth inhibition

Oc1c(Br)cc(Br)cc1Br
35% (inactive) and 97% (active): [13]; [18]
49% (inactive) and 98.4% (active): [9]; at 50.0 µM
52% (inactive) and 99.5% (active): [6]; at 50.0 µM
active: [1]; at 100.0 µM 88% | [2]; at 100.0 µM 91% | [3]; at 100.0 µM 88% | [4]; at 100.0 µM 82% | [5]; at 100.0 µM 91% | [6]; at 100.0 µM 86% | [7]; [18] 79% and 99% | [8]; at 100.0 µM 89% | [9]; [18] 87% and 99% | [10]; [18] 86% and 98% | [10]; at 50.0 µM 70.3% and 99.2% | [10]; at 100.0 µM 87% | [11]; at 100.0 µM 78% | [12]; at 100.0 µM 88% | [14]; at 100.0 µM 88%
inactive: [1]; at 1.2 µM 5% | [1]; at 3.7 µM 2% | [1]; at 11.0 µM 3% | [1]; at 33.0 µM 30% | [2]; at 1.2 µM -4% | [2]; at 3.7 µM -7% | [2]; at 11.0 µM 2% | [2]; at 33.0 µM 37% | [3]; at 1.2 µM 3% | [3]; at 3.7 µM 12% | [3]; at 11.0 µM 30% | [3]; at 33.0 µM 60% | [4]; at 1.2 µM 12% | [4]; at 3.7 µM 1% | [4]; at 11.0 µM 24% | [4]; at 33.0 µM 52% | [5]; at 1.2 µM 10% | [5]; at 3.7 µM 4% | [5]; [17] 41% and -1% | [5]; at 11.0 µM 5% | [5]; at 33.0 µM 41% | [6]; at 1.2 µM -1% | [6]; at 3.7 µM -7% | [6]; [17] 25% and 4% | [6]; at 11.0 µM 1% | [6]; at 33.0 µM 38% | [7]; [17] 7% | [8]; at 1.2 µM -14% | [8]; at 3.7 µM 7% | [8]; at 11.0 µM -1% | [8]; at 33.0 µM 21% | [9]; [17] 47% and -11% | [10]; at 1.2 µM -5% | [10]; at 3.7 µM 18% | [10]; [17] 40% and 0% | [10]; at 11.0 µM 24% | [10]; at 33.0 µM 39% | [11]; at 1.2 µM -3% | [11]; at 3.7 µM -19% | [11]; at 11.0 µM -9% | [11]; at 33.0 µM 22% | [12]; at 1.2 µM 13% | [12]; at 3.7 µM 12% | [12]; at 11.0 µM 6% | [12]; at 33.0 µM 37% | [13]; [17] 41% and 15% | [14]; at 1.2 µM 7% | [14]; at 3.7 µM 1% | [14]; at 11.0 µM 3% | [14]; at 33.0 µM 32%
44% (inactive) and 99% (active): [6]; [18]
54% (inactive) and 98% (active): [5]; [18]
66.5% (inactive) and 99% (active): [5]; at 50.0 µM
59.6% (inactive) and 99% (active): [13]; at 50.0 µM
59.5% (inactive) and 98.7% (active): [7]; at 50.0 µM

CC(Cc1ccccc1)N(C)Cc1nc(C2CCC([N+](=O)[O-])O2)no1 (stereo unspecified)
active: [1]; at 100.0 µM 84% | [5]; [18] 95% | [5]; at 50.0 µM 84.7% | [5]; at 100.0 µM 81% | [6]; [18] 98% | [15]; at 33.0 µM 70% | [15]; at 100.0 µM 93% | [7]; [18] 99% | [7]; at 50.0 µM 85.3% | [8]; at 100.0 µM 93% | [9]; [18] 94% | [9]; at 50.0 µM 88% | [10]; [18] 100% | [10]; at 50.0 µM 90% | [10]; at 100.0 µM 79% | [13]; [18] 97% | [13]; at 50.0 µM 80.2% | [14]; at 33.0 µM 86% | [14]; at 100.0 µM 95%
inactive: [1]; at 1.2 µM 6% | [1]; at 3.7 µM 14% | [1]; at 11.0 µM 22% | [1]; at 33.0 µM 53% | [2]; at 1.2 µM -1% | [2]; at 3.7 µM 0% | [2]; at 11.0 µM 2% | [2]; at 33.0 µM 3% | [2]; at 100.0 µM 8% | [4]; at 1.2 µM 1% | [4]; at 3.7 µM -1% | [4]; at 11.0 µM 13% | [4]; at 33.0 µM 25% | [4]; at 100.0 µM 49% | [5]; at 1.2 µM 4% | [5]; at 3.7 µM 10% | [5]; [17] 17% | [5]; at 11.0 µM 10% | [5]; at 33.0 µM 46% | [6]; at 1.2 µM 4% | [6]; at 3.7 µM 2% | [6]; [17] 18% | [6]; at 11.0 µM 4% | [6]; at 33.0 µM 17% | [6]; at 50.0 µM 66% | [6]; at 100.0 µM 33% | [15]; at 1.2 µM 5% | [15]; at 3.7 µM 14% | [15]; at 11.0 µM 45% | [7]; [17] 35% | [8]; at 1.2 µM -1% | [8]; at 3.7 µM 1% | [8]; at 11.0 µM 8% | [8]; at 33.0 µM 48% | [9]; [17] 5% | [10]; at 1.2 µM 0% | [10]; at 3.7 µM 9% | [10]; [17] -16% | [10]; at 11.0 µM 20% | [10]; at 33.0 µM 54% | [16]; at 1.2 µM 0% | [16]; at 3.7 µM 3% | [16]; at 11.0 µM 9% | [16]; at 33.0 µM 27% | [16]; at 100.0 µM 34% | [11]; at 1.2 µM -1% | [11]; at 3.7 µM -3% | [11]; at 11.0 µM 2% | [11]; at 33.0 µM 14% | [11]; at 100.0 µM 17% | [12]; at 1.2 µM -26% | [12]; at 3.7 µM 5% | [12]; at 11.0 µM 20% | [12]; at 33.0 µM 50% | [12]; at 100.0 µM 67% | [13]; [17] 47% | [14]; at 1.2 µM 14% | [14]; at 3.7 µM 36% | [14]; at 11.0 µM 69%
